Results as given in PubChem BioAssay AID1159580 (chemical genetic matrix, 2015).
“And” between values parts separate entries of the source, which are not always exact repeats. Equal values may be shown once. About 2,000 (36%) of roughly 5,500 compounds were called active. About 18% were inconclusive and are not listed. Rule as the data show it: active = normalized growth mostly below about 0.91 (no sharp cut-off); inconclusive = no clear call, values can overlap the other calls; inactive = mostly above about 0.92. Some of the results follow.

Test: chemical genetic growth profiling, strain panel (AID 1159580);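 also: tested at 20 µM; growth read once vehicle control cultures reached saturation at 30 °C; 1 = growth at the plate median or of vehicle wells; lower values mean less growth of the strain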
Settings: S. cerevisiae deletion strains, growth OD

Measured: normalized growth

COc1ccc(-c2cc(=O)c3cc(OC)ccc3o2)cc1
active: locus YAL030W, strain snc1, hits give low values 0.928 | locus YBR009C, strain hhf1, hits give low values 0.902 | locus YCL011C, strain gbp2, hits give low values 0.887 | locus YDR392W, strain spt3, hits give low values 0.571 | locus YEL037C, strain rad23, hits give low values 0.921 | locus YER155C, strain BEM2 (second series), hits give low values 0.771 | locus YGL253W, strain hxk2, hits give low values 0.894 | locus YHR142W, strain chs7, hits give low values 0.84 | locus YJL164C, strain tpk1, hits give low values 0.912 | locus YLL026W, hits give low values 0.926 | locus YLR320W, strain mms22, hits give low values 0.869 | locus YNL071W, strain lat1, hits give low values 0.831 | locus YOR270C, strain vph1, hits give low values 0.676 | locus YOR290C, strain snf2, hits give low values 0.849
inactive: locus YAL013W, strain DEP1, hits give low values 0.982 | locus YAL021C, strain ccr4, hits give low values 0.964 | locus YAL026C, strain drs2, hits give low values 0.922 | locus YBL061C, strain skt5, hits give low values 0.937 | locus YBR021W, strain FUR4, hits give low values 0.908 | locus YBR023C, strain chs3, hits give low values 0.916 | locus YBR171W, strain sec66, hits give low values 0.95 | locus YBR229C, strain ROT2, hits give low values 0.999 | locus YBR231C, strain swc5, hits give low values 0.939 | locus YBR279W, strain paf1, hits give low values 0.944 | locus YCL016C, strain dcc1, hits give low values 0.944 | locus YCL029C, strain bik1, hits give low values 0.987 | locus YCL061C, strain MRC1, hits give low values 0.96 | locus YCL069W, strain vba3, hits give low values 0.945 | locus YCR088W, strain abp1, hits give low values 0.94 | locus YDL005C, strain med2, hits give low values 0.949 | locus YDL035C, strain GPR1, hits give low values 0.977 | locus YDL040C, strain nat1, hits give low values 0.95 | locus YDL074C, strain BRE1, hits give low values 0.918 | locus YDL101C, strain DUN1, hits give low values 0.983 | locus YDL134C, strain PPH21, hits give low values 1.04 | locus YDL185W, strain tfp1, hits give low values 0.946 | locus YDL192W, strain arf1, hits give low values 0.978 | locus YDR001C, strain nth1, hits give low values 0.942 | locus YDR069C, strain doa4, hits give low values 0.948 | locus YDR101C, strain arx1, hits give low values 0.946 | locus YDR137W, strain rgp1, hits give low values 0.883 | locus YDR150W, strain NUM1, hits give low values 0.983 | locus YDR159W, strain sac3, hits give low values 0.925 | locus YDR162C, strain NBP2, hits give low values 1.01 | locus YDR195W, strain ref2 1.04 | locus YDR297W, strain sur2, hits give low values 0.955 | locus YDR318W, strain mcm21, hits give low values 1.02 | locus YDR334W, strain swr1, hits give low values 0.931 | locus YDR335W, strain msn5, hits give low values 0.962 | locus YDR388W, hits give low values 1 | locus YDR502C, strain sam2, hits give low values 0.968 | locus YEL003W, strain gim4, hits give low values 0.956 | locus YEL061C, strain CIN8 (second series), hits give low values 0.93 | locus YEL061C, strain CIN8, hits give low values 1.01 | locus YER015W, strain faa2, hits give low values 0.969 | locus YER016W, strain bim1, hits give low values 0.954 | locus YER110C, hits give low values 0.974 | locus YER111C, strain swi4, hits give low values 0.943 | locus YER155C, strain BEM2, hits give low values 0.985 | locus YER167W, strain BCK2, hits give low values 0.997 | locus YFR010W, strain ubp6, hits give low values 0.906 | locus YGL078C, strain dbp3, hits give low values 0.995 | locus YGL086W, strain mad1, hits give low values 0.938 | locus YGL167C, strain pmr1, hits give low values 0.924 | locus YGL173C, strain kem1, hits give low values 0.947 | locus YGL227W, strain vid30, hits give low values 0.947 | locus YGL240W, strain doc1, hits give low values 0.892 | locus YGL248W, strain PDE1, hits give low values 1.01 | locus YGR078C, strain PAC10, hits give low values 0.988 | locus YGR135W, strain pre9, hits give low values 1.01 | locus YGR229C, strain SMI1, hits give low values 0.961 | locus YGR252W, strain gcn5, hits give low values 1.04 | locus YHR013C, strain ard1, hits give low values 0.972 | locus YHR027C, strain rpn1, hits give low values 0.949 | locus YHR030C, strain SLT2, hits give low values 0.998 and 0.956 | locus YHR079C, strain IRE1 (second series), hits give low values 0.997 | locus YHR079C, strain IRE1, hits give low values 0.928 | locus YHR094C, strain hxt1, hits give low values 1.01 | locus YHR129C, strain ARP1, hits give low values 0.985 | locus YHR200W, strain rpn10, hits give low values 0.985 | locus YIL066C, strain RNR3, hits give low values 0.999 | locus YIL073C, strain SPO22, hits give low values 0.973 | locus YIL125W, strain kgd1, hits give low values 0.99 | locus YIR030C, strain dcg1, hits give low values 1.01 | locus YJL092W, strain hpr5, hits give low values 0.948 | locus YJL095W, strain BCK1 (second series), hits give low values 0.95 | locus YJL095W, strain BCK1, hits give low values 0.96 and 0.964 | locus YJL115W, strain asf1, hits give low values 0.936 | locus YJL129C, strain trk1, hits give low values 0.937 | locus YJL134W, strain LCB3, hits give low values 0.996 | locus YJL154C, strain vps35, hits give low values 0.942 | locus YJL166W, strain qcr8, hits give low values 0.913 | locus YJL168C, strain set2, hits give low values 1 | locus YJL187C, strain SWE1 (second series), hits give low values 0.972 | locus YJL187C, strain SWE1, hits give low values 0.948 | locus YJR043C, strain POL32, hits give low values 0.966 | locus YJR066W, strain TOR1, hits give low values 0.893 | locus YKL009W, strain mrt4, hits give low values 0.925 | locus YKL068W, hits give low values 1 | locus YKL085W, strain MDH1 (second series), hits give low values 0.997 | locus YKL085W, strain MDH1, hits give low values 0.997 | locus YKL160W, strain elf1, hits give low values 0.939 | locus YKL190W, strain CNB1, hits give low values 1 | locus YKR001C, strain vps1, hits give low values 0.93 | locus YKR026C, strain gcn3, hits give low values 0.942 | locus YKR091W, strain srl3, hits give low values 0.96 | locus YLL001W, strain dnm1, hits give low values 0.931 | locus YLL041C, strain sdh2, hits give low values 0.96 | locus YLR027C, strain aat2, hits give low values 0.925 | locus YLR039C, strain RIC1, hits give low values 1.01 | locus YLR058C, strain SHM2, hits give low values 0.99 | locus YLR102C, strain apc9, hits give low values 0.975 | locus YLR113W, strain HOG1, hits give low values 0.981 | locus YLR221C, strain rsa3, hits give low values 0.947 | locus YLR258W, strain gsy2, hits give low values 0.934 | locus YLR262C, strain YPT6 (second series), hits give low values 0.902 | locus YLR262C, strain YPT6, hits give low values 1.06 | locus YLR268W, strain sec22, hits give low values 0.965 | locus YLR330W, strain CHS5, hits give low values 0.925 | locus YLR342W, strain FKS1 (second series), hits give low values 0.975 | locus YLR342W, strain FKS1, hits give low values 0.94 | locus YLR357W, strain rsc2, hits give low values 0.88 | locus YLR370C, strain arc18, hits give low values 0.941 | locus YLR371W, strain rom2, hits give low values 0.965 | locus YLR384C, strain iki3, hits give low values 0.944 | locus YLR418C, strain cdc73, hits give low values 0.943 | locus YML016C, strain PPZ1, hits give low values 0.991 | locus YML032C, strain rad52, hits give low values 0.997 | locus YML120C, strain ndi1, hits give low values 0.946 | locus YML124C, strain tub3, hits give low values 1.01 | locus YMR058W, strain fet3, hits give low values 0.928 | locus YMR078C, strain ctf18, hits give low values 0.982 | locus YMR125W, strain sto1, hits give low values 0.927 | locus YMR129W, hits give low values 0.949 | locus YMR205C, strain PFK2, hits give low values 0.898 | locus YMR223W, strain ubp8, hits give low values 1.02 | locus YMR231W, strain pep5, hits give low values 0.974 | locus YMR307W, strain GAS1, hits give low values 1.06 | locus YNL067W, strain RPL9B, hits give low values 0.99 | locus YNL183C, strain NPR1, hits give low values 0.885 | locus YNL209W, strain ssb2, hits give low values 0.956 | locus YNL233W, strain BNI4, hits give low values 0.914 | locus YNL248C, strain rpa49, hits give low values 0.95 | locus YNL250W, strain rad50, hits give low values 0.957 | locus YNL271C, strain bni1, hits give low values 1.02 | locus YNL298W, strain CLA4, hits give low values 0.995 | locus YNL307C, strain MCK1, hits give low values 0.987 | locus YNL322C, strain KRE1 (second series), hits give low values 0.948 | locus YNL322C, strain KRE1, hits give low values 1 | locus YNR049C, strain mso1, hits give low values 0.937 | locus YNR052C, strain pop2, hits give low values 1.02 | locus YOL012C, strain htz1 1.07 | locus YOL147C, strain pex11, hits give low values 0.997 | locus YOR001W, strain rrp6, hits give low values 0.95 | locus YOR061W, strain CKA2, hits give low values 1.01 | locus YOR069W, strain VPS5, hits give low values 0.99 | locus YOR070C, strain gyp1, hits give low values 0.941 | locus YOR080W, strain dia2, hits give low values 0.961 | locus YOR083W, strain WHI5, hits give low values 0.954 | locus YOR106W, strain vam3, hits give low values 0.905 | locus YOR136W, strain idh2, hits give low values 0.988 | locus YOR144C, strain elg1, hits give low values 0.997 | locus YOR184W, strain ser1, hits give low values 0.979 | locus YOR231W, strain MKK1, hits give low values 0.952 | locus YOR265W, strain rbl2, hits give low values 0.949 | locus YOR316C, strain cot1, hits give low values 0.996 | locus YPL051W, strain arl3, hits give low values 0.945 | locus YPL055C, strain LGE1, hits give low values 0.934 | locus YPL078C, strain atp4, hits give low values 0.922 | locus YPL106C, strain sse1, hits give low values 0.873 | locus YPL240C, strain hsp82, hits give low values 0.972 | locus YPL241C, strain CIN2, hits give low values 0.997 | locus YPL256C, strain CLN2, hits give low values 0.962 | locus YPR119W, strain clb2, hits give low values 1 | locus YPR141C, strain kar3, hits give low values 1.02 | locus YPR163C, strain tif3, hits give low values 1 | locus YPR167C, strain met16, hits give low values 1.02 | strain wtn01, hits give low values 0.944
